From PubChem BioAssay
SKKanGAS inh: inhibitors of SKKanGAS S. pyogenes growth in kanamycin (SK-promoter or general growth effect). BacTiter-Glo, 6 h. inhibition, % at 7.5 µM. 300,000 compounds, 1.3% hits;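 active = mean replicate score, as percent of positive control median, at least 50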;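 also: strain carries kanamycin resistance gene driven by streptokinase promoter and grows in 40 µg/ml kanamycin; loss of luminescence reflects streptokinase promoter inhibition or plain growth inhibition; 0% = median of DMSO wells and 100% = positive control at its reference dose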
PfHsp90 yeast 2: reduces growth (ATP signal) of yeast expressing P. falciparum Hsp90. S. cerevisiae expressing PfHsp90, BacTiter-Glo ATP, 48 h; yeast lacking PDR1 and PDR3 efflux regulators. inhibition, % at 9.4 µM. 310,000 compounds, 0.32% hits;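 active = every replicate shows inhibition above about 80%, whatever the replicate mean, limit read from the data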;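 also: 0% = DMSO neutral controls and 100% = 20 µM radicicol positive controls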
TIM10 inh: growth inhibitors of TIM10 yeast strain. S. cerevisiae TIM10 strain growth, BacTiter-Glo luminescence, 24 h. inhibition, % at 10 µM. 330,000 compounds, 1.4% hits. AID 463195;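 active = inhibition of 40% or more at the single tested concentration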;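 also: wild-type TIM10 isogenic control strain grown at permissive 25 °C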
tim10-1 inh: inhibits growth of tim10-1 mutant yeast | inhibition, % at 20 µM | AID 463190 | 330,000 compounds, 2.2% hits | S. cerevisiae tim10-1 ts strain growth, BacTiter-Glo, 24 h;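 active = inhibition of at least 40%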;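 also: mutant grown at 25 °C; 0% = DMSO wells with yeast and 100% = wells holding no yeast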
NLRP3 yeast inh: blocks the NALP3 inflammasome reconstituted in yeast; Yeast reconstituted NLRP3/ASC/caspase-1, beta-gal luminescence, 24 h; 330,000 compounds, 0.39% hits; AID 2825; inhibition, % at 10 µM;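 active = inhibition of 50% or more; inactive = inhibition below 50%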;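 also: plate controls were induced DMSO wells for no effect and uninduced yeast grown without galactose for full effect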
tim23-1 inh: tim23-1 yeast growth inhibition; inhibition, % at 20 µM; 330,000 compounds, 1.3% hits; AID 463212; S. cerevisiae tim23-1 growth, BacTiter-Glo luminescence, 24 h;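 active = growth inhibition of the mutant yeast at or above 50%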;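 also: temperature-sensitive mutant grown at 25 °C; plate controls were DMSO-treated mutant yeast for no effect and medium wells lacking yeast for full effect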
tim10 confirm: TIM10 yeast growth inhibition, confirmed | S. cerevisiae tim10 strain growth, BacTiter-Glo luminescence, 24 h | inhibition, % at 10 µM | 4,600 compounds, 63% hits | shares compounds with TIM10 inh | AID 463215;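 active = inhibition of yeast growth at or above a set limit in either of two replicates at 10 µM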;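 also: this counterscreen used the strain with wild-type TIM10; 0% = yeast with DMSO and 100% = medium wells lacking yeast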
Numbers without * were called inactive. In the library only some 4.6% were active in any assay of this set; here they are far more common.

Results for Clc1c(CSc2nc3ccccc3o2)nc2ccccn12 ?
SKKanGAS inh: 24; PfHsp90 yeast 2: 0; TIM10 inh: 43*; tim10-1 inh: 12; NLRP3 yeast inh: 35; tim23-1 inh: 19; tim10 confirm: -26

How did COc1ccc(-c2noc(CCC(=O)N3CCN(c4cccc(F)c4)CC3)n2)cc1 do in these assays?
PfHsp90 yeast 2: 6; TIM10 inh: -13; tim10-1 inh: 3; tim23-1 inh: 14

How did CCOC(=O)c1cnc2c(OC)cccc2c1N1CCN(c2ccccc2OC)CC1 do in these assays?
SKKanGAS inh: 14; PfHsp90 yeast 2: 1; TIM10 inh: 42*; tim10-1 inh: 37; NLRP3 yeast inh: 31; tim23-1 inh: 34; tim10 confirm: -23

Results for O=C(CNCCc1ccccc1)N1CCc2ccccc2C1 ?
SKKanGAS inh: -3; PfHsp90 yeast 2: -13; TIM10 inh: -17; tim10-1 inh: 2; NLRP3 yeast inh: -1; tim23-1 inh: 10

Results for COc1cccc(C(=O)NC(=S)Nc2ccccc2N2CCCCC2)c1 ?
SKKanGAS inh: 65*; PfHsp90 yeast 2: -3; TIM10 inh: 41*; tim10-1 inh: 28; NLRP3 yeast inh: 18; tim23-1 inh: 29; tim10 confirm: 26

What do the screens show for `COc1cccc(C(=O)Oc2ccccc2/C=C\C(=O)c2cc3ccccc3o2)c1`?
SKKanGAS inh: -6; PfHsp90 yeast 2: -1

How did COc1cc(OC)cc(-c2nc3ccccc3c(=O)n2OC(=O)c2ccccc2C)c1 do in these assays?
SKKanGAS inh: 12; PfHsp90 yeast 2: -18; TIM10 inh: 48*; tim10-1 inh: 36; NLRP3 yeast inh: 1; tim23-1 inh: 44; tim10 confirm: 11

How did COc1cccc(C2CC(=O)Nc3cc4c(cc32)CCC4)c1 (stereo not given) do in these assays?
SKKanGAS inh: -1; PfHsp90 yeast 2: 20; TIM10 inh: 19; tim10-1 inh: 3; NLRP3 yeast inh: 24; tim23-1 inh: 40

Results for COc1ccccc1N1CCN(CC(=O)Nc2ccccc2C(=O)NC(C)c2ccccc2)CC1 (stereo not given) ?
PfHsp90 yeast 2: -21; TIM10 inh: 12; tim10-1 inh: 16; NLRP3 yeast inh: 7; tim23-1 inh: 33

Results for COc1nnc(-c2ccc(N3CCOCC3)c(NC(=O)C3CCCCC3)c2)c2ccccc12 ?
SKKanGAS inh: -8; PfHsp90 yeast 2: -10; TIM10 inh: 41*; tim10-1 inh: 35; NLRP3 yeast inh: -6; tim23-1 inh: 33; tim10 confirm: 25

What do the screens show for `COc1ccc(C(=O)Nc2ccc3c(c2)C(=O)N(C)C3=O)cc1OC`?
SKKanGAS inh: 1; PfHsp90 yeast 2: -3; TIM10 inh: -39; tim10-1 inh: -53; NLRP3 yeast inh: 11; tim23-1 inh: -24

Results for CC(C)(C)n1cnc2cc(NC(=O)c3ccccc3)ccc21 ?
SKKanGAS inh: -5; PfHsp90 yeast 2: -1; TIM10 inh: 58*; tim10-1 inh: -1; NLRP3 yeast inh: 6; tim23-1 inh: 49; tim10 confirm: 64*

Results for O=C(Nc1nnc(-c2cccs2)o1)c1ccc(S(=O)(=O)N2CCOCC2)cc1 ?
SKKanGAS inh: 7; PfHsp90 yeast 2: 7; TIM10 inh: 10; tim10-1 inh: 18; NLRP3 yeast inh: 2; tim23-1 inh: -2

What do the screens show for `CCN(c1ccccc1)S(=O)(=O)c1cccc(C(=O)NCC(c2ccc(F)cc2)N2CCOCC2)c1` (stereo not given)?
PfHsp90 yeast 2: -27

What do the screens show for `CCCC(=O)NC(c1ccc(OC)cc1)c1ccc2cccnc2c1O` (stereo not given)?
SKKanGAS inh: 11; TIM10 inh: 21; tim10-1 inh: 34; NLRP3 yeast inh: 3; tim23-1 inh: 21

How did CC(=C\c1ccccc1)/C=C1/SC(=S)N(CCCC(=O)O)C1=O do in these assays?
SKKanGAS inh: 24; PfHsp90 yeast 2: -15; TIM10 inh: -1; tim10-1 inh: 8; NLRP3 yeast inh: 2; tim23-1 inh: 18

Results for CCOC(=O)c1sc(=NC(=O)c2cccs2)n(C)c1C ?
SKKanGAS inh: -1; TIM10 inh: 59*; tim10-1 inh: 1; NLRP3 yeast inh: 49; tim23-1 inh: 43; tim10 confirm: 46*

How did COc1ccc(C(=O)N/N=C/c2ccc(OC)c(COc3ccc(F)cc3)c2)cc1 do in these assays?
SKKanGAS inh: 14; PfHsp90 yeast 2: -6; TIM10 inh: 9; tim10-1 inh: 18; NLRP3 yeast inh: 20; tim23-1 inh: 22

What do the screens show for `O=C(Nc1ccc(Cc2ccncc2)cc1)c1cccs1`?
SKKanGAS inh: 1; PfHsp90 yeast 2: -15; TIM10 inh: 41*; tim10-1 inh: -1; NLRP3 yeast inh: -17; tim23-1 inh: 34; tim10 confirm: -5

What do the screens show for `O=C(CCS(=O)(=O)c1ccccc1)Nc1nc(-c2ccccn2)cs1`?
SKKanGAS inh: -8; PfHsp90 yeast 2: -10; TIM10 inh: -13; tim10-1 inh: 10; NLRP3 yeast inh: 1; tim23-1 inh: 10

What do the screens show for `COc1ccc(C(=O)N2CCCC(c3ccccc3)=N2)cc1`?
SKKanGAS inh: 16; PfHsp90 yeast 2: 5; TIM10 inh: 45*; tim10-1 inh: 40; NLRP3 yeast inh: 30; tim23-1 inh: 39; tim10 confirm: 22

Results for CCc1cccc(CC)c1NC(=S)NCc1ccc2c(c1)OCO2 ?
SKKanGAS inh: -10; PfHsp90 yeast 2: -31; TIM10 inh: 41*; tim10-1 inh: 39; NLRP3 yeast inh: 6; tim23-1 inh: 37; tim10 confirm: 0

How did COc1ccc(C(=O)NCCS(=O)(=O)NC2CCCC2)cc1 do in these assays?
SKKanGAS inh: 4; PfHsp90 yeast 2: 24; TIM10 inh: 41*; tim10-1 inh: -2; NLRP3 yeast inh: 23; tim23-1 inh: 6; tim10 confirm: 3

How did COc1ccc(-c2cc(C(=O)N3CCN(Cc4ccccc4)CC3)no2)cc1OC do in these assays?
SKKanGAS inh: -1; PfHsp90 yeast 2: -5; TIM10 inh: 28; tim10-1 inh: 35; NLRP3 yeast inh: 21; tim23-1 inh: 44

How did CC(C)n1c(N2CCN(S(=O)(=O)c3cccc([N+](=O)[O-])c3)CC2)nc2ccccc21 do in these assays?
SKKanGAS inh: 6; PfHsp90 yeast 2: -9; TIM10 inh: 41*; tim10-1 inh: 34; NLRP3 yeast inh: 22; tim23-1 inh: 30; tim10 confirm: 34*
